Screens: PubChem, The Scripps Research Institute Molecular Screening Center
Most compounds without a hit are left out; they make up all but 4.1% or so of the library.
rCAG RNA binder: molecules binding r(CAG) RNA repeats | r(CAG) RNA repeat, TO-PRO-1 dye displacement fluorescence | inhibition, % at 3 µM | 370,000 compounds, 1.3% hits;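 active = inhibition above the plate cutoff, the mean of all test compounds on that plate plus 3 SD, cut at about 35% in these data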;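 also: higher means more dye released from RNA so lower well fluorescence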
LEDGF integ inh: blocks HIV-1 LEDGF/p75-dependent DNA integration. TR-FRET IN-LEDGF/p75 DNA integration, Eu/Cy5. AID 743269. inhibition, % at 3.7 µM. 370,000 compounds, 0.64% hits;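 active = inhibition above the screen-wide mean plus 3 SD, cut at about 13% in these data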;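 also: signal is the Cy5 over europium emission ratio at 671 and 618 nm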
MBD2 inh: blocks human MBD2 binding to methylated DNA. AID 686964. inhibition, % at 4.4 µM. 370,000 compounds, 0.31% hits. TR-FRET, MBD2 binding to methylated oligonucleotide; in the data active = inhibition above about 13%
Target sequence (Q9UBB5 whole entry, looked up): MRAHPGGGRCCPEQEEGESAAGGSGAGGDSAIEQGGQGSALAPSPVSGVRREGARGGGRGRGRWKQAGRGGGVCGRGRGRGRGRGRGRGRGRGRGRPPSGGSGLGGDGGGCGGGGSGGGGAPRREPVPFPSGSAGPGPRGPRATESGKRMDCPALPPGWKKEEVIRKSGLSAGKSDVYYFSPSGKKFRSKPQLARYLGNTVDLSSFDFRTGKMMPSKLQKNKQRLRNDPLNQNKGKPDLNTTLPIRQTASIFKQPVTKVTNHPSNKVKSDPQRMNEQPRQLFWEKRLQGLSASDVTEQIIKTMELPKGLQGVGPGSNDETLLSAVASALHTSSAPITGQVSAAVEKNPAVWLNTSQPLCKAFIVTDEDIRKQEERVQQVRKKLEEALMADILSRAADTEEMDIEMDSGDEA
PRMT1 inh: inhibitors of human PRMT1 | AID 652257 | 370,000 compounds, 1.3% hits | Q99873 | recombinant PRMT1, activity-based probe fluorescence polarization | inhibition, % at 2.79 µM;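 active = inhibition above about 21% made by adding two undisclosed values, limit read from the data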
UHRF1 binding: human UHRF1 methylated DNA binding inhibitors. UHRF1 binding to methylated oligo, TR-FRET. inhibition, % at 4.4 µM. 370,000 compounds, 0.75% hits. AID 687016; in the data active = inhibition above about 21%;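 also: UHRF1 SRA domain binding a hemimethylated CpG hairpin DNA probe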
ABHD5 PLIN5 PPI: blocks binding of human ABHD5 to perilipin-5. Split G. princeps luciferase complementation, luminescence, 4 h. inhibition, % at 4 µM. 360,000 compounds, 0.78% hits;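 active = inhibition above the mean inhibition across every tested compound plus 3 SD, cut at about 22% in these data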
ABHD5-PLIN5 conf: ABHD5-PLIN5 interaction inhibition, confirmed; shares compounds with ABHD5 PLIN5 PPI; inhibition, % at 4 µM; biochemical ABHD5-PLIN5 interaction, luminescence; 2,200 compounds, 67% hits; in the data active = inhibition above about 23%
HNF4 counter: HNF4 split-luciferase signal hit, counter-screen; shares compounds with ABHD5 PLIN5 PPI; HNF4 dimerization, luminescence, biochemical; inhibition, % at 4 µM; 2,200 compounds, 77% hits;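 active = mean inhibition across replicate wells exceeding the computed hit threshold, cut at about 13% in these data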;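 also: light from luciferase halves that rejoin when HNF4 fusion proteins dimerize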
A number is an active result; – = inactive; · = not tested or not shown.

SMILES	rCAG RNA binder	LEDGF integ inh	MBD2 inh	PRMT1 inh	UHRF1 binding	ABHD5 PLIN5 PPI	ABHD5-PLIN5 conf	HNF4 counter
Cc1ccc(C(=O)C(C(=O)/C=C/c2ccccc2)=C2SCCCS2)cc1	–	–	–	–	–	31	66	50
CCn1c(SCC(=O)N/N=C/C=C/c2ccco2)nnc1-c1ccc(OC)cc1	–	–	–	–	–	30	–	40
CC1(c2nnnn2-c2ccc(F)cc2)CCCC(=O)N1CCc1c[nH]c2ccccc12 (configuration not stated)	–	–	–	–	–	·	·	·
CCCn1c(CC)nc([N+](=O)[O-])c1S(=O)(=O)c1ccccc1	–	–	–	–	–	42	50	54
O=C1CC(N2CCCC2)=NC(=O)N1c1ccc(Br)cc1	–	–	–	–	–	·	·	·
C[C@H]1Cn2nncc2Cn2c3ccccc3c(=O)n21	–	–	–	–	–	·	·	·
CCCCC(=O)NC(c1ccc(N(C)C)cc1)c1ccc2cccnc2c1O (configuration not stated)	–	–	–	–	–	23	–	–
CC1(C)CC(=O)C(C(C2=C(O)CC(C)(C)CC2=O)c2ccc(Br)s2)C(=O)C1 (configuration not stated)	–	–	–	–	–	67.0	91.5	97.3
Cc1ccc(Cl)cc1NC(=O)OCCN(C)C(=O)Nc1cc(Cl)ccc1C	–	–	–	–	–	·	·	·
COc1ccc(C2CC(c3cccs3)=Nc3ccccc3S2)cc1 (configuration not stated)	–	–	–	83	–	60	–	–
CC1(C)CC(=O)C(C(C2=C(O)CC(C)(C)CC2=O)c2ccc(O)c([N+](=O)[O-])c2)=C(O)C1	–	–	–	–	–	24	73	57
O=C(/C=C/c1cccnc1)c1cccc(O)c1	–	–	–	–	–	63	81	90
O=C1C=CC2C3C(=O)N(c4ccccc4)C(=O)C3C1N2Cc1ccccc1 (configuration not stated)	–	–	–	24	–	90	100	103
Nc1[nH]c(C(=O)c2ccc(Cl)cc2)c(-c2ccc(Br)cc2)c1C(=O)c1c[nH]c2ccc(F)cc12	–	–	–	–	–	·	·	·
CN(C)/N=C/C=C1\CCC/C(=C/c2cccs2)C1=O	–	–	–	–	–	29.9	25.2	28.8
Fc1cccc(Cn2ccc3ccc(-c4ccc5ccn(Cc6cccc(F)c6)c5c4)cc32)c1	–	–	–	–	–	·	·	·
COc1ccc(-c2sc3ccccc3c2-c2ccc(OCCN(C)C)cc2)cc1	–	–	–	–	–	40	–	–
CN[C@H]1C[C@H]2c3[nH]c4c(-c5ccccc5)cccc4c3CCN2C[C@H]1[C@H](C)O	–	–	–	–	–	·	·	·
COCCOC(=O)/C(=C\c1cc(C(C)(C)C)c(O)c(C(C)(C)C)c1)C(C)=O	–	–	–	–	–	44	80	72
O=C(CN1C(=O)/C(=C\c2cccc(Br)c2)Oc2ccccc21)NCCCN1CCOCC1	–	–	–	–	–	29.2	–	–
C[C@H](CO)N1C[C@H](C)[C@@H](CN(C)C(=O)Nc2ccc3c(c2)OCO3)OCc2cn(nn2)CCCC1=O	–	–	–	–	–	·	·	·
COC(=O)[C@]12C[C@H](CC(=O)NCc3cccc(C(F)(F)F)c3)C(=O)N(CCc3ccc(OC)c(OC)c3)C1=C[C@H](C(C)C)O[C@@H]2C1CC1	–	–	–	–	–	·	·	·
C[C@H]1[C@@H](OC(=O)Nc2cccc(Cl)c2)CC[C@@]23CCCN2C(=O)CCC[C@@H]13	·	–	–	–	–	·	·	·
O=C1c2cccc3cccc(c23)C(=O)N1CC1CCN(CC(O)COc2ccc3ccccc3c2)CC1 (configuration not stated)	–	–	–	–	–	26	–	–
O=C1C=C(c2ccccc2)C(=O)N1Nc1ccccc1	–	–	–	22	–	86	100	107
SMILES	rCAG RNA binder	LEDGF integ inh	MBD2 inh	PRMT1 inh	UHRF1 binding	ABHD5 PLIN5 PPI	ABHD5-PLIN5 conf	HNF4 counter
Cc1oc2c(c1C(=O)c1ccc(Cl)cc1)C(=O)C(=O)c1ccccc1-2	–	–	–	–	–	54.7	80.5	34.7
COc1ccc(NC(=O)CSc2nc3[nH]ncc3c(=O)n2-c2ccccc2C)cc1OC	–	–	–	–	–	–	·	·
Cc1cccc(C(=O)NCCCn2ccnc2)c1C	–	–	–	–	–	101.9	–	–
COC(=O)[C@]12C[C@H](CC(=O)NCC34CC5CC(CC(C5)C3)C4)C(=O)N(CCC3=CCCCC3)C1=C[C@H](C1CCCC1)O[C@@H]2C	–	–	–	–	–	·	·	·
O=C(Nc1nc2c(Br)cccc2s1)c1ccc2c(c1)OCCO2	·	–	–	–	–	·	·	·
COc1ccc2[nH]c3c(c2c1)CCN[C@]31C(=O)N(C)c2ccc(Br)cc21	–	–	–	–	–	·	·	·
COc1ccc(S(=O)(=O)N2CCCCCC2)cc1NC(C)C(=O)Nc1ccc(NC(C)=O)cc1 (configuration not stated)	–	–	–	–	33	47	–	–
COc1nccnc1NS(=O)(=O)c1ccc(NC(=S)NC(=O)c2ccc(F)c(F)c2)cc1	–	–	–	–	–	–	·	·
COc1ccc(C2NC(=S)N(Cc3ccc(Cl)cc3)C(C)=C2C(C)=O)cc1 (configuration not stated)	–	–	–	–	–	·	·	·
Cc1cc(NC(=O)Nc2cc(C)nn2-c2ccccc2)n(-c2ccccc2)n1	–	–	–	–	–	–	·	·
C=CCN1[C@H](C)COc2cc(N3CCCC3)ccc2S1(=O)=O	–	–	–	–	–	·	·	·
O=[N+]([O-])c1cc(S(=O)(=O)C(F)(F)F)ccc1Sc1nc2ccccc2[nH]1	–	–	–	–	–	54	59	79
COc1cccc(NC(=O)CSc2ncc(S(=O)(=O)c3ccccc3)c(=O)[nH]2)c1	–	–	–	–	–	–	·	·
O=S1(=O)c2ccc(Br)cc2OC[C@H](Cc2ccccc2)N1Cc1cn(Cc2ccc(Cl)cc2)nn1	–	–	–	–	–	·	·	·
NC(=O)[C@@H]1CCCN1C(=O)[C@@H](Cc1ccccc1)NC(=O)[C@H]1O[C@@H](n2ccc(=O)[nH]c2=O)[C@H](O)[C@@H]1O	–	–	–	–	–	·	·	·
Cc1ccc(S(=O)(=O)N2C[C@H]3n4c(=O)ccc(=O)n4C[C@H](OC(=O)NCC4CCCCC4)[C@@]3(O)C2)cc1	–	–	–	–	–	26	63	45
CSc1ccc(CN(C)CC(=O)Nc2ccc(NC(C)=O)cc2)cc1	–	–	–	–	–	102	–	–
CSc1cccc(NC(=S)NN/C(=N/S(=O)(=O)c2ccccc2)N2CCCC2)c1	–	–	–	–	–	·	·	·
O=C(CCc1ccccc1)N[C@H]1[C@H](OCc2ccccc2)CCC[C@@]12C(=O)N(Cc1ccccc1)c1ccc(-c3ccccn3)cc12	–	–	–	–	–	·	·	·
